ChEMBL document CHEMBL3988442, “University of Dundee, Small-Polar-MMV Screening Library” (2021)
In all, about 66,000 compounds went through this assay and about 960 (1.5%) showed an effect of 50% or more. The sample as a whole holds a higher share of strong results than the screen did.

Test system: Trypanosoma brucei
Assay: Trypanosoma brucei 72 hour study
Assay type: functional, organism-based
Set-up: scale not given: in the data most compounds retested in dose-response had high values

## CC1=C[C@@H](CN2CCOCC2)[C@H](C(C)C)C[C@H]1Cc1nnc(C)o1
30 µM, 30.03 µM
  Percent Effect: 60.87%

## O=C(CCNCc1cc(O)c2cc(F)ccc2n1)N1CCCC1
30 µM, 30.03 µM
  Percent Effect: -42.31%

## CN(CCO)CC1COCCN1C(=O)CCC1CCCC1.O=CO (stereo not drawn)
30 µM, 30.03 µM
  Percent Effect: -33.47%

## Cc1sc2c(C3CCNCC3)nc(Nc3cccc(F)c3)n2c1C.Cl
30.3 µM, […]
  Percent Effect: 99.26%

## CC(CC(=O)N1CCN(c2cnccn2)CC1)c1ccc(F)cc1 (stereo not drawn)
30 µM, 30.03 µM
  Percent Effect: -67.22%

## CSc1nccc(N2CCC3(CCCN(Cc4ccc(F)cc4)C3)C2)n1 (stereo not drawn)
30.3 µM, […]
  Percent Effect: 100.4%

## CC(C)c1nccc(CN(C)Cc2cnn(-c3ccccc3)c2)n1
30 µM, 30.03 µM
  Percent Effect: 6.527%

## CO[C@@H]1CCN(c2nnc(C)s2)C[C@@H]1Cc1cccc(C)c1.O=C(O)C(F)(F)F
30.3 µM, […]
  Percent Effect: -8.568%

## Cc1cccc2c1cnn2CCCNC(=O)C1CC1
30.3 µM, […]
  Percent Effect: -16.1%

## Cc1cccc(CN2CC3(CCN(Cc4ccoc4)CC3)OCC2=O)n1.O=C(O)C(F)(F)F.O=C(O)C(F)(F)F
30.3 µM, […]
  Percent Effect: -93.34%

## CO[C@H]1CCN(c2nnc(C)s2)C[C@@H]1Cc1cccc(C)c1.O=C(O)C(F)(F)F
30.3 µM, […]
  Percent Effect: 100.1%

## COc1ccc(CN2CCC3(CC2)CCN(CC(C)C)C3=O)cc1.O=C(O)C(F)(F)F
30.3 µM, […]
  Percent Effect: 0.8917%

## CNC(=O)CN1CCCC(Cc2ccccc2OC)C1 (stereo not drawn)
30.3 µM, […]
  Percent Effect: 99.76%

## CN(Cc1cccnc1)[C@@H]1CN(C(=O)c2ccoc2)[C@@H]2CCCO[C@H]12.O=C(O)C(F)(F)F.O=C(O)C(F)(F)F
30.3 µM, […]
  Percent Effect: -7.538%

## Fc1cccc(N2CCCC3(CN(Cc4ccccn4)CCO3)C2)c1.O=C(O)C(F)(F)F.O=C(O)C(F)(F)F.O=C(O)C(F)(F)F (stereo not drawn)
30.3 µM, […]
  Percent Effect: 1.036%

## CC(C)c1nccn1CCCNC(=O)c1ccc(-c2cn[nH]c2)nc1
30 µM, 30.03 µM
  Percent Effect: 3.874%

## CCC(NC(=O)C1CCN(S(C)(=O)=O)CC1)c1ccc(C)c(C)c1 (stereo not drawn)
30 µM, 30.03 µM
  Percent Effect: -5.711%

## Cc1nn(C)c2nc(-c3ccccn3)nc(NCCC3CCCN3C)c12 (stereo not drawn)
30 µM, 30.03 µM
  Percent Effect: -75.32%

## CCOC(=O)C1CCCCN1Cc1c[nH]nc1-c1cc2ccccc2o1 (stereo not drawn)
30.3 µM, […]
  Percent Effect: 58.53%

## COCCN1CCC(CNC(=O)C2(c3ccccc3)CCC2)C1 (stereo not drawn)
30.3 µM, […]
  Percent Effect: -7.306%

## CN(c1ncc(C(=O)Nc2ccccc2)c(N)n1)C1CCCCC1
30.3 µM, […]
  Percent Effect: 1.024%

## O=C(CC1CC1)N1CCC2(CC1)CN(c1ncccn1)CCO2
30 µM, 30.03 µM
  Percent Effect: 61.77%

## CNCCNc1nccc(-c2cn(C)nc2C)n1
30.3 µM, […]
  Percent Effect: -7.529%

## O=C(O)C(F)(F)F.O=C(O)C(F)(F)F.c1coc(CN2C[C@@H]3CN(Cc4ccoc4)CCO[C@@H]3C2)c1
30.3 µM, […]
  Percent Effect: -14.62%

## CCCc1nc(NCC(=O)N2CCOCC2)c2c(n1)c(C)nn2CC
30.3 µM, […]
  Percent Effect: -24.9%

## COc1ccc(CN2CCOCC3(CCN(C4CCOCC4)C3)C2)cc1.O=C(O)C(F)(F)F.O=C(O)C(F)(F)F (stereo not drawn)
30 µM, 30.03 µM
  Percent Effect: 20.44%

## Cc1cc(SCC(=O)O)nc2nn(CC(F)F)c(C)c12
30.3 µM, […]
  Percent Effect: -20.88%

## CNC(=O)Nc1cc(-c2ccccc2C)nn1CCO
30 µM, 30.03 µM
  Percent Effect: -25.05%

## COc1ccccc1CNC(=O)Cn1ncc2c1c(C)nn2C
30 µM, 30.03 µM
  Percent Effect: 68.66%

## CC(C)C(=O)N1CCCC2(C1)CN(c1nncs1)CCO2.O=C(O)C(F)(F)F (stereo not drawn)
30.3 µM, […]
  Percent Effect: -91.97%

## COc1ccc(CN2CCCCC2c2n[nH]cc2-c2cc(C)no2)cc1.Cl (stereo not drawn)
30.3 µM, […]
  Percent Effect: 57.52%

## CCOc1cc([C@@H]2N[C@H](c3nccs3)Cc3ccsc32)ccc1OC
30.3 µM, […]
  Percent Effect: 9.707%

## CCN1CCC2(C1)CN(S(=O)(=O)c1cn(C)cn1)C2.O=C(O)C(F)(F)F.O=C(O)C(F)(F)F
30.3 µM, […]
  Percent Effect: -6.671%

## O=C(O)C(F)(F)F.O=C(c1ccsc1)N1CCC2(CCN(Cc3ccccn3)C2=O)C1 (stereo not drawn)
30 µM, 30.03 µM
  Percent Effect: -3.251%

## O[C@]12CC[C@H](CC1)N(Cc1ccc(F)cc1)C2CN1CCOCC1 (stereo partly drawn)
30.3 µM, […]
  Percent Effect: -19.63%

## CC(C)c1nc(CNC2CCN(S(C)(=O)=O)CC2)cs1
30.3 µM, […]
  Percent Effect: -4.773%

## CC(C)Cn1ccc2c(NC(=O)c3n[nH]c4c3CCC4)cccc21
30 µM, 30.03 µM
  Percent Effect: 8.967%

## CCc1nc(C2CCCN2C(=O)c2cc[nH]n2)no1 (stereo not drawn)
10 µM
  Percent Effect: -9.958%
30.3 µM, […]
  Percent Effect: 8.971%

## O=C(NCc1ccco1)N1CCC(n2ccc(C(F)(F)F)n2)CC1
30 µM, 30.03 µM
  Percent Effect: -15.14%

## O=C(O)C(F)(F)F.c1coc(CN2CC[C@H]3O[C@@H](COCC4CC4)CC[C@H]32)c1
30 µM, 30.03 µM
  Percent Effect: -38.88%

## Cc1nc(CN2C(=O)CC[C@@H]3[C@H]2CCN3C2CCOCC2)cs1.O=C(O)C(F)(F)F
30 µM, 30.03 µM
  Percent Effect: -42.08%

## CC(=O)N1CCC2(CC1)CCN(C(=O)c1cccc(C(F)(F)F)c1)C2
30 µM, 30.03 µM
  Percent Effect: 38.42%

## Cc1nccc(NCc2cncc3c2CCN(CC2CC2)C3)n1.Cl.Cl
30.3 µM, […]
  Percent Effect: -82.02%

## COc1cccc(S(=O)(=O)CCN2CCN(CCO)CC2)c1
30.3 µM, […]
  Percent Effect: 19.12%

## COc1cccc(S(=O)(=O)CCN2CCN(CC(F)F)CC2)c1
30.3 µM, […]
  Percent Effect: 100.9%

## COCCN1CCN(CCS(=O)(=O)c2cccc(OC)c2)CC1
30.3 µM, […]
  Percent Effect: -9.149%

## O=C(NCC1CC1)[C@@H]1CCO[C@@H]2CCN(Cc3ccsc3)C[C@H]21.O=C(O)C(F)(F)F
30.3 µM, […]
  Percent Effect: -183.8%
